Data taken from PubChem BioAssay.
Calls of active or inactive are those of the source.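 Rule for the calls: active = membrane potential signal rise above negative control mean plus 3 SD in both duplicates, also active in the earlier TRPC4 screen; inactive = the rest.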

target: Short transient receptor potential channel 6 (Mus musculus) (UniProt Q61143); experiment: TRPC6 opening by TRPC4 activator hits – cell-based, HEK293, membrane potential dye, duplicate, selectivity assay for TRPC4 activator project, confirmation (AID 434950); conditions: HEK293 TRPC6, membrane potential fluorescence, at 10 µM; activation: stronger effect = higher value; outcome: activation;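 for activation: 0% = buffer only wells and 100% = acetylcholine maximal-effect wells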
Sequence (Q61143 whole entry, looked up): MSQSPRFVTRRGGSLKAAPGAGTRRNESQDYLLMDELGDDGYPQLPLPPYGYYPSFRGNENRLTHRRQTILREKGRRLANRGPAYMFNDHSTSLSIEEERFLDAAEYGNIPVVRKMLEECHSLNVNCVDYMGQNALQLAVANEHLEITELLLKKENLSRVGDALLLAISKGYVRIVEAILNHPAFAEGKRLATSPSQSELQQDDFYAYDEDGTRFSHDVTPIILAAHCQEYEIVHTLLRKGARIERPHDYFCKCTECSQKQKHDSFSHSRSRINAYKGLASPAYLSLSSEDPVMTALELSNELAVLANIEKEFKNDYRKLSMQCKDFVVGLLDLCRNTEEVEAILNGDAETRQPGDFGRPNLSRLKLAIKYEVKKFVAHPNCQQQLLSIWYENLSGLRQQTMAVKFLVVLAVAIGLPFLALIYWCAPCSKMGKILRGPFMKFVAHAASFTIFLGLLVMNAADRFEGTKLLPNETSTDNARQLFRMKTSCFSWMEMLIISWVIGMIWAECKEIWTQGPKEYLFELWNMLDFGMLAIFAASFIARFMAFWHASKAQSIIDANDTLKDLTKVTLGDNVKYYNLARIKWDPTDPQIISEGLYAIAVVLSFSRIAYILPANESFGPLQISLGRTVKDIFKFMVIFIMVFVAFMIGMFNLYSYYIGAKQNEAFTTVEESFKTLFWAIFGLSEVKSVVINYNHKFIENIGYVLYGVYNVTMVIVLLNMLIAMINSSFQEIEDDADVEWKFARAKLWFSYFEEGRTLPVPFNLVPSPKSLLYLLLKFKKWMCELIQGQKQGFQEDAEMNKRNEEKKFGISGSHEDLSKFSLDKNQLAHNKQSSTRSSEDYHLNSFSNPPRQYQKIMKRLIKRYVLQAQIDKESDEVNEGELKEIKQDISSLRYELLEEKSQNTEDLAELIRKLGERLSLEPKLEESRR

outcome, inactive:
CCN1CCN(c2ccc(S(=O)(=O)N3CCCCC3)cc2NC(=O)c2cccc(OC(F)F)c2)CC1
Fc1ccc(CN2C3=NCCCN3c3ccccc32)cc1
COc1ccc(-n2cc(CNCc3cnc4ccccn34)c(-c3cccc(F)c3)n2)cc1
N=c1c(C(=O)NCc2ccc(F)cc2)cc2c(=O)n3ccccc3nc2n1Cc1ccco1
O=C1CC2(CCN(S(=O)(=O)c3ccccc3F)CC2)Oc2ccccc21
O=C1Cc2ccccc2Sc2c(OCCN3CCCCC3)cccc21
C/C(CC(=O)NCc1ccc(Cl)cc1)=N\NC(=O)COc1ccc(C)cc1Br
CCCCNc1c(-c2ccc(SC(C)CC)c(OC)c2)nc2ccc(C)cn12 (centres undefined)
CCOC(=O)C1NN=C(C(=O)c2ccccc2)C1c1ccc(Cl)cc1 (centres undefined)
O=[N+]([O-])c1ccc(N2CCN(CCOc3nonc3-c3ccccc3)CC2)c(Cl)c1
COc1ccc(-c2cc(C(=O)N3CC(C)CC(C)C3)c3ccccc3n2)cc1 (centres undefined)
COC(=O)c1cc(N2CCN(C)CC2)nc2ccccc12
COc1cc(C2c3c(-c4ccccc4)n[nH]c3C(=O)N2c2ccccc2)ccc1O (centres undefined)
O=C(c1ccccc1)c1coc2ccc(O)c(CN3CCOCC3)c12
CN(C)S(=O)(=O)c1cccc(COC(=O)c2ccc(Cl)cc2O)c1
CCOC(=O)C1=C(C)N(c2ccccc2)C(=O)NC1c1cccc([N+](=O)[O-])c1 (centres undefined)
Cc1cc(=O)oc2cc(NC(=S)NCc3ccccn3)ccc12
Cc1nnc(Sc2cc(NCCCO)c([N+](=O)[O-])c3nonc23)s1
CCOC(=O)C1=NNC(C(=O)c2ccc(Cl)cc2)C1c1ccc(OC)cc1 (centres undefined)
CN1CCN(NC(=O)Nc2cc(Cl)cc(Cl)c2)CC1
Cc1ccc(C[n+]2cccc(-c3ccccc3)c2)c(C)c1
Cc1ccc(C(=O)C[n+]2cccc3cc(C)ccc32)cc1
COc1ccc(OC)c(NC(=O)COC(=O)Cc2ccc(-c3ccccc3)cc2)c1
CC(C)c1ccc(C(C)NCCS(=O)(=O)c2ccc(Br)cc2)cc1 (centres undefined)
Cc1ccc(-n2c(N)cc(=O)nc2SCC(=O)N2CCN(c3ccccc3)CC2)cc1
N=c1c(C(=O)NCC2CCCO2)cc2c(=O)n3ccccc3nc2n1Cc1ccc(Cl)cc1 (centres undefined)
CN(CCNC(=O)c1ccc(/C=N/O)nc1)Cc1ccccc1
CCOC(=O)C1=C(CNCCc2ccc(Cl)cc2)NC(=O)NC1c1cccc([N+](=O)[O-])c1 (centres undefined)
O=C(NCC(c1ccco1)N1CCc2ccccc2C1)c1ccc(F)cc1 (centres undefined)
CCCc1c(-c2ccc(O)cc2)nn(-c2ccc(O)cc2)c1-c1ccc(O)cc1
Cc1ccc(-c2c(C(=O)N/N=C/c3ccc(OC(C)C)cc3)nnn2-c2nonc2N)cc1
CCOC(=O)CSc1nc2ccccc2c(=O)n1C1CCCC1
CCN1C(=O)/C(=C/C=C2\N(CC)c3cc(S(=O)(=O)N(C)C)ccc3N2c2ccccc2)SC1=S
CCCCn1c(N)c(N(CCOC)C(=O)c2ccc(-c3ccc(C(C)=O)cc3)o2)c(=O)[nH]c1=O
CC(C)CN(C(=O)C1CC1)c1c(N)n(Cc2ccccc2)c(=O)[nH]c1=O
CCOC(=O)CC(NS(=O)(=O)c1ccc(OC)c(C)c1)c1cccc([N+](=O)[O-])c1 (centres undefined)
Clc1ccc2nc(CN3CCCc4ccccc43)cn2c1
Cc1cc(Cl)ccc1OC(C)C(=O)Nc1ccccc1N1CCOCC1 (centres undefined)

activation, active:
Cc1ccc(C)c(N(CC(=O)NC2CCCC2)C(=O)c2csnn2)c1 30%
